Screening results deposited in PubChem BioAssay by several laboratories.
Shown are actives, neighbours in structure and some others; about 6.6% of the full set was active somewhere.
BoNT F protease – BoNT F light chain protease inhibition | Multiplex microsphere protease cleavage assay, flow cytometry | inhibition, % at 10 µM | 0.22% of 360,000 active; in the data active means inhibition above about 35%, passing the limit was not always enough; inconclusive means no clear call, values can overlap the other calls; further: plate controls were buffer without enzyme for full effect and enzyme alone for no effect
GDH-TPI counter-1 – inhibits GDH-TPI coupling enzymes, artifact for Mtb FBA screen; GDH-TPI coupled enzyme counterscreen, NADH absorbance; inhibition, % at 4.8 µM; 1.2% of 360,000 active; in the data active means inhibition above about 30%;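 further: 0% = DMSO wells and 100% = wells lacking the enzyme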
Anthrax LF prot – blocks Bacillus anthracis lethal factor protease. multiplex microsphere protease cleavage assay, LF. inhibition, % at 10 µM. 0.12% of 360,000 active; further: plate controls were buffer without enzyme for full effect and enzyme alone for no effect
FBA Mtb inh – Mtb fructose-bisphosphate aldolase inhibition. P9WQA3. purified M. tuberculosis FBA, fluorescence read-out. inhibition, % at 1 µM. 2.3% of 360,000 active; in the data active means inhibition above about 27%;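 further: 0% = vehicle and 100% = reference inhibitor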
Target sequence (P9WQA3 whole entry, looked up): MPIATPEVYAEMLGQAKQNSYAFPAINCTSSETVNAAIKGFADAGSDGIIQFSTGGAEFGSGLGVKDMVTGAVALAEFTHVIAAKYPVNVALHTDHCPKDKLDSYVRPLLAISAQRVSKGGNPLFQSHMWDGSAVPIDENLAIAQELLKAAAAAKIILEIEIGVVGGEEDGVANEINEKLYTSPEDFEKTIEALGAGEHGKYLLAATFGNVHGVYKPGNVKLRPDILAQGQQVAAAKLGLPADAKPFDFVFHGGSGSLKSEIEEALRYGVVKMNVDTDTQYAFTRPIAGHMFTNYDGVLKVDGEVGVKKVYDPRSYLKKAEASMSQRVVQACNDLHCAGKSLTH
Bead autofluor – flagged as autofluorescent in microsphere protease counterscreen; compound autofluorescence counterscreen, microsphere flow cytometry; hits give high values; 3.1% of 360,000 active; fluorescence intensity (no concentration beside the values); AID 624483; in the data active means fluorescence intensity above about 16000; inconclusive means no clear call, values can overlap the other calls
BoNT-A LC inh2 – blocks Botulinum neurotoxin A light chain protease. multiplex microsphere protease substrate cleavage, flow cytometry. inhibition, % at 10 µM. 0.17% of 360,000 active. AID 588499; further: plate controls were buffer without enzyme for full effect and enzyme alone for no effect
Mtb FBA inh conf – Mtb FBA inhibition, confirmed; shares compounds with FBA Mtb inh; purified M. tuberculosis FBA, fluorescence read-out; 78% of 5,600 active; inhibition, % at 1 µM; in the data active means inhibition above about 27%;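 further: 0% = vehicle wells and 100% = reference inhibitor wells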
GDH-TPI counter-2 – GDH-TPI inhibition counter-screen for FBA inhibitors; shares compounds with FBA Mtb inh; inhibition, % at 1 µM; 81% of 5,600 active; GDH-TPI coupled enzyme counterscreen, fluorescence; in the data active means inhibition above about 10%
* hit, by the source's call; ? = inconclusive; · = no result given; + = active, no number. Unless noted, no stated cut-off is given here; in the data, active means inhibition above about 30%; inconclusive means no clear call, values can overlap the other calls; inactive means below that.

SMILES	BoNT F protease	GDH-TPI counter-1	Anthrax LF prot	FBA Mtb inh	Bead autofluor	BoNT-A LC inh2	Mtb FBA inh conf	GDH-TPI counter-2
C/C=C(/C)C(=O)O[C@@H]1Cc2c(ccc3ccc(=O)oc23)OC1(C)C	-4.6	14.8	-4.6	45.1*	3888	-0.1	68.4*	42.5*
Cc1cccc(N2CCN(S(=O)(=O)c3cc(-c4cc(C)no4)ccc3C)CC2C)c1 (centres undefined)	-0.6	-10.4	-2.0	-0.7	5494	-1.7	·	·
Cc1cc(C(=O)COC(=O)c2cccc(O)c2)c(C)n1C1CC1	12.8	6.7	5.8	6.1	2783	1.5	·	·
C/C(=N\NC(=O)c1c[nH]c2ccccc12)c1ccc(C)s1	-6.8	16.3	-1.4	2.9	?	-0.1	·	·
Cc1cccc(N2CCN(C3=NC(=O)C(Cc4ccccc4)S3)CC2)c1 (centres undefined)	-1.8	5.9	0.2	-0.3	2242	-0.2	·	·
CC1CCCN(S(=O)(=O)c2ccc(NC(=O)CN3C(=O)NC(C)(c4ccccc4)C3=O)cc2)C1 (centres undefined)	-5.4	1.7	-1.3	2.0	?	-1.1	·	·
Cc1cc(NS(=O)(=O)c2ccc(NC(=O)Nc3cccc(Cl)c3)cc2)no1	-1.4	-2.9	-8.5	-2.2	9992	-0.4	·	·
COc1cccc2c1cc1c(=O)n(CC(=O)N3CCCC3)nc(C)n12	1.4	-1.7	-1.8	79.7*	4946	1.4	8.5	2.3
CC(C)Oc1cccc(-c2cc(C(=O)NC(=S)N(C)c3ccccc3C(=O)O)c3ccccc3n2)c1	2.7	12.8	-0.1	42.3*	2086	-0.1	5.4	-4.2
Cn1ccnc1SCc1cc(=O)[nH]c2ccccc12	-5.0	7.5	-2.1	-3.3	11368	0.2	·	·
Cc1ccc(C(=O)O/N=C(\N)c2ccccn2)cc1	3.2	-4.6	-1.7	2.1	5517	-0.6	·	·
N#Cc1nc(-c2ccc(OCc3ccc(Cl)cc3)cc2)oc1N1CCOCC1	-16.8	2.8	-2.2	-1.1	6821	-1.0	·	·
Nc1nnc(SCC(=O)N2CCN(c3ccccc3)CC2)n1-c1ccccc1	-6.0	10.6	-0.4	-8.8	3211	-0.2	·	·
Cc1cccc(C=Nc2ccc3c(c2)oc2ccccc23)c1O	-7.0	9.0	-4.6	35.6*	9701	-1.2	151.3*	117.3*
CSc1ccc(/C=C/C(=O)OCC(=O)NC2CCCC2)cc1	0.5	41.1*	-2.3	61.3*	3860	0.5	+	+
CC(=O)N1N=C(c2ccc3ccccc3c2)OC1(C)C	-0.4	5.6	-4.9	67.6*	10961	-1.0	+	+
CCOc1ccc(Br)cc1S(=O)(=O)Nc1cccc(S(=O)(=O)N(C)C)c1	-0.4	0.0	0.3	-2.4	2505	-0.2	·	·
CCC1(CC)Cc2ccccc2-c2nc(NN)[nH]c(=O)c21	-1.4	-3.8	-3.0	16.0	4439	-1.0	·	·
Cc1cccc(-c2nc(C#N)c(NC3CCCCC3)o2)c1	6.6	13.6	-3.7	95.9*	2740	-0.5	34.6*	27.0*
CC1OC2CC(=O)OC2C2=C1C(=O)c1c(O)cccc1C2=O (centres undefined)	1.2	0.0	-13.0	-4.7	5201	-1.0	·	·
N#Cc1cccc(C#N)c1NCC1CCCO1 (centres undefined)	21.2	12.7	1.4	96.7*	3387	0.5	184.5*	121.7*
O=C(CN1CCN(Cc2ccc(Cl)cc2)CC1)N/N=C/c1cccs1	?	-4.6	-8.2	-2.6	3826	1.4	·	·
O=C1NCCNC1c1ccccc1 (centres undefined)	-3.4	6.5	-4.6	-0.1	2965	-0.1	·	·
c1cnc2nc(CSc3ncn[nH]3)cn2c1	1.1	2.9	3.8	88.5*	4574	0.8	184.0*	143.8*
CC(=O)Oc1ccc(Cl)cc1CN(C(C)=O)C1CCCCC1	2.9	6.8	-0.3	-0.4	3920	-0.3	·	·
SMILES	BoNT F protease	GDH-TPI counter-1	Anthrax LF prot	FBA Mtb inh	Bead autofluor	BoNT-A LC inh2	Mtb FBA inh conf	GDH-TPI counter-2
COc1ccc(-c2ccc(C(=O)C3CC3)cc2)cc1	-5.9	3.5	2.8	59.9*	3059	0.8	51.8*	44.5*
COC(=O)C(O)(CC(=O)Nc1ccc(OC)cc1)C(F)(F)F (centres undefined)	21.1	-1.2	1.9	1.6	3549	0.5	·	·
COc1ccc2[nH]c(C(=O)NCc3ccc4c(c3)OCO4)cc2c1	·	10.7	·	38.8*	·	·	4.5	-1.9
O=C(Cn1nc(C(F)(F)F)c2c1CCC2)Nc1ccccc1C(F)(F)F	-11.3	4.3	2.4	3.2	5177	-0.4	·	·
CS(=O)(=O)NCCSCc1c(F)cccc1Cl	-1.9	-6.0	0.6	1.6	2553	-0.2	·	·
COCCCNC(=O)CC1C[C@H](C(=O)N2CCOCC2)[C@@]2(C)c3[nH]c4ccccc4c3CCN2C1=O (some centres undefined)	4.4	0.0	-1.0	0.6	3974	-0.2	·	·
O=C(Nc1ccncc1)c1cc(S(=O)(=O)N2CCOCC2)ccc1Cl	3.9	1.4	-0.6	97.0*	6282	-2.2	+	+
CC(=O)c1ccc(OC(C)C(=O)NCC2(N3CCOCC3)CCCCC2)cc1 (centres undefined)	7.4	-1.7	6.0	6.1	3465	0.5	·	·
CCOC(CCNC(=O)c1cc(-c2cccs2)nc2ccccc12)OCC	-1.6	20.0	9.9	95.0*	3549	-1.2	+	+
NC(=O)CSc1oc(-c2ccco2)nc1S(=O)(=O)c1ccc(F)cc1	9.8	-1.5	-4.4	-0.7	3729	-0.6	·	·
O=C(NCc1ccccc1Cl)C1=CC=CN2CCS(=O)(=O)N=C12	14.5	11.0	-9.1	35.8*	3021	-0.1	+	+
CCCN(CCC)Cc1cc(=O)oc2cc(OC)ccc12	-0.3	·	-5.1	51.0*	5547	1.5	4.3	-1.1
COc1ccc2cc(C(=O)CS(=O)(=O)c3ccccc3)c(=O)oc2c1	0.4	22.7	-0.2	57.4*	4774	2.0	55.6*	46.1*
CCOC(=O)C1=C(COC(=O)Cc2ccccc2[N+](=O)[O-])NC(=O)NC1C (centres undefined)	-4.9	6.4	-2.7	1.4	2920	-0.4	·	·
COc1ccccc1N1C(=O)S/C(=C\c2cc(C)n(C)c2C)C1=O	-3.9	10.4	1.4	-4.0	2380	-0.8	·	·
O=C(NC1=NCCS1)c1cc(-c2cccs2)nc2ccccc12	-11.3	16.8	7.8	43.6*	4225	-0.8	87.3*	63.0*
COc1cc(-c2nc3cccc(C)n3c2NCC2CCCO2)ccc1O (centres undefined)	1.6	-9.8	2.8	29.1*	4460	-0.8	+	+
COc1ccc2c(C)cc(SC3CCOC3=O)nc2c1 (centres undefined)	-16.1	14.2	-2.7	-0.3	2298	-2.1	·	·
O=[N+]([O-])c1ccc(N2CCCC2)c([N+](=O)[O-])c1	-25.7	7.1	-3.5	29.1*	3726	4.8	181.9*	123.3*
